Compound activity: PubChem BioAssay, several laboratories
Hits are enriched below; roughly 0.82% of the tested compounds scored in any of these assays.
RTF Ca sens act = cardiac RTF calcium sensitivity activators, primary screen, biochemical, IANBD-TnC fluorescence, EC20 calcium. Troponin I, cardiac muscle (Homo sapiens) + Troponin T, cardiac muscle (Homo sapiens) + …. AID 493008, 2010. actives 0.24% (n = 340,000). IANBD-labeled TnC RTF fluorescence at EC20 calcium; 0% EC20 calcium, 100% full calcium. activation, % at 7.2 µM;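 active means activation above the mean over all tested compounds plus 3 SD, cut at about 30% in these data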;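 further: rise in fluorescence read as greater calcium sensitivity of cardiac thin filaments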
C-LANA FP = inhibitors of KSHV C-LANA binding to DNA, primary screen, biochemical, fluorescence polarization, FAM-LBS DNA, MBP-C-LANA, single point; Kaposi's sarcoma herpesvirus LANA C-terminal domain (residues 932-1162) DNA binding; inhibition, % at 9 µM; actives 0.078% (n = 340,000); AID 504423, 2011;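 active means highest replicate inhibition at or above 60% at 9 µM, even if other replicates fall short; inactive means all replicates below 60% inhibition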;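 further: 0% = neutral control wells and 100% = 4 µM acridine orange control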
E coli Lon inh = inhibitors of E. coli Lon protease, primary screen, biochemical, fluorescence polarization; purified E. coli Lon protease; inhibition, % at 7.94 µM; actives 0.42% (n = 360,000); in the data active means inhibition above about 13%, passing the limit was not always enough;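 further: 0% = enzyme with probe and DMSO and 100% = no enzyme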
Cardiac RTF inh = cardiac RTF calcium sensitivity inhibitors, primary screen, biochemical, IANBD-TnC fluorescence, EC70 calcium; Troponin I, cardiac muscle (Homo sapiens) + Troponin T, cardiac muscle (Homo sapiens) + …; IANBD-labeled cardiac RTF, Ca2+ fluorescence; inhibition, % at 7.15 µM; actives 0.12% (n = 340,000);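 active means inhibition above the mean inhibition of all tested compounds plus 3 SD, cut at about 17% in these data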;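 further: assay run at fixed EC70 calcium of 1.6 mM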
Keap1 Nrf2 FP = Keap1-Nrf2 protein-protein interaction inhibitors, primary screen, biochemical, fluorescence polarization, single point; Keap1 Kelch-Nrf2 peptide fluorescence polarization, 1536-well; AID 504523, 2011; actives 0.15% (n = 340,000); Kelch-like ECH-associated protein 1 (Homo sapiens), Q14145; inhibition, % at 9.4 µM; in the data active means inhibition above about 12%;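 further: human Keap1 Kelch domain with fluorescein labeled Nrf2 9mer peptide probe; 0% = neutral control wells and 100% = peptide positive control; higher means more block of Keap1 binding to Nrf2 peptide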
RTF Ca inh conf = cardiac RTF calcium sensitivity inhibitors, confirmation, biochemical, fluorescence readout; inhibition, % at 7.15 µM; AID 504635, 2011; actives 8% (n = 360); shares compounds with Cardiac RTF inh; reconstituted cardiac thin filaments; in the data active means inhibition above about 18%
Starred values were filed as active, the others as inactive; · = not tested or not shown.

SMILES	RTF Ca sens act	C-LANA FP	E coli Lon inh	Cardiac RTF inh	Keap1 Nrf2 FP	RTF Ca inh conf
CCOC(=O)Cn1nc(C)cc1NC(=O)c1cccnc1	-0.3	0.4	2.4	20.7*	-0.1	-0.6
O=C(NCc1ccc(Cl)c(Cl)c1)c1cc(C2CCCCN2C(=O)OCCF)on1 (stereo not given)	·	·	-15.2	·	·	·
CCCC(C(=O)NC1CCCCC1)N(Cc1ccco1)C(=O)CNS(=O)(=O)c1ccccc1 (stereo not given)	-2.8	-2.2	1.1	-2.0	0.3	·
Cc1nc2c(-c3ccc(F)cc3)cnn2c(N)c1-c1ccccc1	-10.8	3.8	10.3	20.0*	-4.4	2.7
O=C(O)C1CCN(C(=O)c2ccc3c(c2)OCO3)CC1	-0.3	-0.5	6.3	2.2	-2.9	·
CC(=O)Nc1cc(-c2cccc(NS(C)(=O)=O)c2)cn2c(-c3cccc(C(F)(F)F)c3)cnc12	·	·	-28.6	·	·	·
COc1ccc(OC)c(S(=O)(=O)NCC(c2ccco2)N2CCc3ccccc3C2)c1 (stereo not given)	-6.5	-1.2	-2.8	17.8*	0.1	-4.5
Cc1nn(-c2cccc(C(F)(F)F)c2)c(Cl)c1/C=N/Nc1cccc(C(=O)O)c1	3.7	1.5	-0.4	20.9*	0.5	-0.5
CCCn1c(/C=C/c2cc[n+](C)cc2)nc2ccccc21	1.7	6.8	7.9	-13.6	4.5	·
OCCCCNCc1ccc(OCc2ccc(Cl)cc2)cc1	-15.9	-0.7	3.1	17.0*	0.3	-1.4
CCN(CC)CCNC(=O)c1ccc(Sc2ccc(C)cc2)c(NC(C)=O)c1	-0.5	-0.8	0.6	18.1*	-3.8	-4.5
CC1CCCN(CCCNC(=O)c2ccc3c(c2)N(Cc2ccccc2F)C(=O)c2ccccc2S3(=O)=O)C1 (stereo not given)	-3.3	-0.8	4.6	-0.7	5.6	·
CCCNC(=O)CSc1nccn1Cc1ccc(OC)cc1	2.7	1.7	2.4	17.6*	4.6	-0.8
C(=C\c1ccc2ccccc2n1)/c1ccccc1	-9.5	-1.9	-10.2	1.5	0.0	·
COc1ccc(CN2CCc3c([nH]c4ccccc34)C2)c(OC)c1C	-0.1	-6.8	6.3	-2.0	-7.8	·
Cc1onc(-c2c(Cl)cccc2Cl)c1C(=O)N=C(N)N1CCOCC1	7.2	-0.5	-0.3	3.9	-2.3	·
Cn1nc(N)c2c(-c3ccccc3)c(C#N)c(N)nc21	0.2	2.2	22.3	17.2*	-2.1	-3.7
O=[N+]([O-])c1cc([N+](=O)[O-])c2oc(-c3ccccc3)c(Br)c2c1O	-30.1	3.7	-1.1	27.2*	-2.4	11.8
O=C(O)c1ccc2c(c1)C(=O)/C(=C\c1ccco1)C2=O	-12.2	69.6*	10.2	19.5*	0.9	1.0
O=C(C1CCCN(S(=O)(=O)c2cccc3nsnc23)C1)N1CCCCCC1 (stereo not given)	2.2	-0.4	0.0	17.3*	4.4	2.3
COc1ccc(S(=O)(=O)NC2CC2)cc1-n1cnnn1	·	0.2	-4.7	·	-1.1	·
Cc1occc1C(=O)Nc1cccc(Cl)c1Cl	-3.8	-0.5	3.8	-0.7	3.0	·
NS(=O)(=O)c1cc(C(=O)O)cc(N2CCCC2)c1Oc1ccccc1	-0.1	-0.9	-4.2	18.7*	-0.5	-2.6
COc1ccc(NC(=O)CCNC(=O)c2ccccc2Cl)cc1S(=O)(=O)N1CCCCC1	·	·	-0.1	·	·	·
COc1cc(/C=C/C(=O)OCC(=O)NC(=O)NC(C)C)ccc1OCC#N	-1.6	0.4	-0.4	-6.8	1.6	·
COC1=C/C(=C/c2c(N)n3nc(CC(=O)N4CCCC4)sc3nc2=O)C=CC1=O	9.0	57.3	-53.8	-4.5	-4.7	·
